# Reference: PubChem BioAssay AID504843 (Broad Institute, 2011)
# Hit rate of the full screen: of about 1,200 compounds, about 360 (30%) were called active. Not all results are given here. Measured potencies and affinities stand elsewhere. Unmarked numbers belong to inactive results. No rule for the calls is given here.
# Test: bacterial growth inhibition, dose response, counter-screen, BacTiter-Glo luminescence, cherry-picked samples (AID 504843);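 also: growth measured after 8 h incubation at 30 °C; 0% = median of sample compound wells and -100% = antibiotic control wells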
# Conditions: BacTiter-Glo ATP luminescence; series mostly up to 15 µM; activity change, negative = inhibition: at the top concentration
row,Compound,"activity change, negative = inhibition [%]"
1,CCCc1cc(=O)oc2cc(OCC(=O)N(C)C)c(Cl)cc12,0.057
2,COc1ccc(C(CNC(=O)c2cc(SC)ccc2Cl)N(C)C)cc1 (stereo not drawn),18.1
3,O=C(NC(=S)NNC(=O)c1ccccc1O)c1ccccc1,-3.27
4,O=C(c1ccco1)N1CCN(C(=O)c2ccc(CS(=O)c3ccc(F)cc3)o2)CC1 (stereo not drawn),0.136
5,CCC(=NCCc1ccc(OC)c(OC)c1)C1=C(O)CC(C)(C)CC1=O,13.4
6,COCCNC(=O)c1c[nH]c2ccc(S(=O)(=O)N3CCc4ccccc43)cc2c1=O,9.26
7,COc1cc(OC)cc(C(=O)NC2CC(C)(C)NC(C)(C)C2)c1,13.5
8,CC(=O)c1cc(CN2CCCCC2)cc(OC(C)C)c1,-0.098
9,CCc1cc2c(=O)n(C(C)C(=O)OC3CCCCC3)cnc2s1 (stereo not drawn),0.744
10,O=C(Nc1cc(N2CCOCC2)ncn1)c1ccccc1,-16.3
11,COc1ccccc1N1C(=NC(=O)CCc2ccccc2)SC2CS(=O)(=O)CC21 (stereo not drawn),3.8
12,CCCn1c2c(c(=N)c3c1CCC3)CCCC2,-11.5
13,CC(C)(C#N)NC(=O)C1CCCN1S(=O)(=O)c1ccc2ccccc2c1 (stereo not drawn),-6.47
14,CC(=O)c1ccc(NC(=O)C2CCCN2S(=O)(=O)c2cccc3cccnc23)cc1 (stereo not drawn),-10
15,Cc1ccc(S(=O)(=O)NC(C)(C)CSc2nnc(Nc3ccccc3)s2)cc1,-0.402
16,Cc1ccc(NC(=O)CN2CCN(c3ccccn3)CC2)c(Cl)c1,-4.89
17,O=C(CN1CCCCC1)Nc1cc(Cl)ccc1Cl,1.36
18,CCC1Nc2ncnc(N3CCOCC3)c2N(Cc2ccc(Cl)cc2)C1=O (stereo not drawn),7.38
19,O=C(Nc1cccnc1Cl)c1noc2c1CCc1ccccc1-2,-16.5
20,CC1=C(C#N)C(c2cn(-c3ccccc3)nc2-c2cccs2)C(C#N)=C(C)N1,-12.6
21,CC(=O)Nc1cccc(-c2csc(Nc3cc(C)ccn3)n2)c1,0.359
22,O=C(O)c1ccc(NC2=C(N3CCOCC3)C(=O)c3ccccc3C2=O)cc1,8.16
23,COC(=O)COc1cccc(NC(=O)c2cccc(C)c2)c1,-12.3
24,Cc1cccc(OCC(O)Cn2c(=N)n(CCN3CCOCC3)c3ccccc32)c1 (stereo not drawn),-6.21
25,CCCNC(=O)c1cc(C)no1,-13.7
26,COc1ccc(/C(C)=N/NC(=O)CNC(=O)c2ccncc2)c(OC)c1,14.3
27,CCCCc1ccc(N=N/C(C(=O)Nc2ccc(NC(C)=O)cc2OC)=C(/C)O)cc1,4.01

row,Compound,"activity change, negative = inhibition [%]"
1,Cc1ccc(C)c(S(=O)(=O)Nc2cc(SCC(=O)O)c(O)c3ccccc23)c1,-2.04
2,CC1(C)c2ccccc2N2CC(=O)NC21/C=C/c1ccco1 (stereo not drawn),-2.83
3,C=CCNC(=S)Nc1cccc2[nH]ncc12,-0.478
4,C=CCn1cccc(C(=O)Nc2ccc(OC)cc2)c1=O,-12.5
5,O=[N+]([O-])c1cccc(N(CC(O)CN2CCCCC2)S(=O)(=O)c2ccccc2)c1 (stereo not drawn),-3.49
6,COc1cccc(CN2CCN(C(=O)c3ccco3)CC2)c1,18.3
7,CCC(CO)NC(=O)c1cccc(S(=O)(=O)N2c3ccccc3CC2C)c1 (stereo not drawn),9.79
8,Nc1ccc(S(=O)(=O)N2CCCc3ccccc32)cc1,-21.1
9,O=C(COC(=O)c1cccc(S(=O)(=O)N2CCc3ccccc32)c1)Nc1ncc(C(F)(F)F)cc1Cl,2.36
10,COc1ccc(S(=O)(=O)Nc2nc3c(s2)CCCC3)cc1,12.9
11,C[C@H]1NC(=O)[C@@]2(C)[C@@H](c3ccccc3)[C@H]3COc4ccccc4[C@H]3N2C1=O,-2.87
12,CCNc1nc(SCCOc2ccc(C)cc2)nc(N(C)C)n1,-1.81
13,CCC1SC(C)C/C(=N/NC(N)=O)C1C (stereo not drawn),17.8
14,CN(C)c1cccc(C(=O)N/N=C/c2ccccc2F)c1,-8.46
15,CCOC(=O)c1ccc(NC(=O)c2cn(CCC#N)nc2-c2ccc3c(c2)OCCO3)cc1,15.1
16,O=C(NCc1cccnc1)c1cccc(-c2cc3ccccc3oc2=O)c1,13.5
17,Cc1cnc(C(=O)OCC(=O)Nc2sc3c(c2C#N)CCC3)cn1,5.17
18,CC1CCN(C(=O)c2ccc(S(=O)(=O)N3CCCC3)cc2)CC1,-11.1
19,CC(=O)Oc1ccc(C(=O)Nc2ccccc2C(=O)N2CCCCC2)cc1,-5.23
20,CCOC(=O)C1CCN(C(=O)Nc2ccc(C)c(Cl)c2)CC1,2.75
21,Cc1ccccc1C(=O)N1CCN(c2ccc(NC(=S)NC(=O)c3cccs3)cc2)CC1,-13.8
22,CCc1ccc2c(COC(=O)C3CC(=O)N(CCc4ccccc4)C3)cc(=O)oc2c1 (stereo not drawn),-8.14
23,CCn1c(SCC(=O)c2ccccc2)nnc1-c1cccnc1,4.29
24,CN(C)c1nc(NCc2ccccc2)nc(SCC(N)=O)n1,0.62
25,COc1ccc(NC(=O)COCC(=O)Nc2ccc(C)cc2)cc1,2.25
26,CCOC(=O)C(C(=O)Nc1ccc(C)cc1)C1CCCCC1 (stereo not drawn),2.6
